For five molecules, inhibition results are on record in ChEMBL document CHEMBL1961873, “Compounds: GSK PKIS; Assays: Nanosyn kinase panel” (2012).

For assay [1], the target named is Mast/stem cell growth factor receptor Kit (Homo sapiens) (UniProt P10721). Particulars: at 1 µM.
In assay [2] the test system is Mast/stem cell growth factor receptor Kit (Homo sapiens), P10721 [D816V]. Particulars: at 0.1 µM.
The test system is the same in assay [3]. To be noted: at 1 µM.
Assay [4] deals with Mast/stem cell growth factor receptor Kit (Homo sapiens), P10721 [T670I]. Particulars: at 0.1 µM.
Mast/stem cell growth factor receptor Kit (Homo sapiens), P10721 [T670I], sequence (P10721 whole entry T670I): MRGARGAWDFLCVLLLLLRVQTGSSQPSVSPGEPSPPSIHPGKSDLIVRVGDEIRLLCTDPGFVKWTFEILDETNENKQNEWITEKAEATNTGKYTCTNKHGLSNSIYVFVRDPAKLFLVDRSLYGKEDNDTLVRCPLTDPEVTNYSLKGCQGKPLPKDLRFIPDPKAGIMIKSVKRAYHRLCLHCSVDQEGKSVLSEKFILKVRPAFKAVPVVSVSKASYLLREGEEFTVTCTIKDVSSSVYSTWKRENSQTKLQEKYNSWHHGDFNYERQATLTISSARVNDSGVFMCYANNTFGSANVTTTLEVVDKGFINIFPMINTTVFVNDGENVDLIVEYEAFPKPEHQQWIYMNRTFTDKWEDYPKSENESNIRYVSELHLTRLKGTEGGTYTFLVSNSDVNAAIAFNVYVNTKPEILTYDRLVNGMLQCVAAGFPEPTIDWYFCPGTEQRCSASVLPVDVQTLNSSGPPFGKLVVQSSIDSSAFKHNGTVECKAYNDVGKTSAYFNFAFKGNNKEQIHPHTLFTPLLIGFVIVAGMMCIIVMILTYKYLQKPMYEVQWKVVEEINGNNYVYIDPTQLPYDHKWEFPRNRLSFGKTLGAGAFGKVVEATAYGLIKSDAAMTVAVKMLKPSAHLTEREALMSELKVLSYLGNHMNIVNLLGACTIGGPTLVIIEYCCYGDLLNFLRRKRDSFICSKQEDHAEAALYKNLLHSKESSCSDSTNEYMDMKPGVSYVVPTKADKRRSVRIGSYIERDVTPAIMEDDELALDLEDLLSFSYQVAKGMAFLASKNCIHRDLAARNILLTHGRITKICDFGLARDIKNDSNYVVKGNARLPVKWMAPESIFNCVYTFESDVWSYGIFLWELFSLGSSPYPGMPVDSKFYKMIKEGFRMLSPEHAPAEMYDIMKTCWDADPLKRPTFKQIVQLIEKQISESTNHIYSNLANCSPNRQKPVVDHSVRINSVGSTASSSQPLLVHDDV
Assay [5] shares this test system. To be noted: at 1 µM.
Assay [6] deals with Mast/stem cell growth factor receptor Kit (Homo sapiens), P10721 [V560G]. Particulars: at 0.1 µM.
Mast/stem cell growth factor receptor Kit (Homo sapiens), P10721 [V560G], sequence (P10721 whole entry V560G): as the sequence (P10721 whole entry T670I) above, with V560G, I670T counted along it
Assay [7] shares this test system. To be noted: at 1 µM.
The target in assay [8] is Tyrosine-protein kinase Lck (Homo sapiens) (UniProt P06239). Particulars: at 0.1 µM.
Tyrosine-protein kinase Lck (Homo sapiens), sequence (P06239 2-509 limits assumed): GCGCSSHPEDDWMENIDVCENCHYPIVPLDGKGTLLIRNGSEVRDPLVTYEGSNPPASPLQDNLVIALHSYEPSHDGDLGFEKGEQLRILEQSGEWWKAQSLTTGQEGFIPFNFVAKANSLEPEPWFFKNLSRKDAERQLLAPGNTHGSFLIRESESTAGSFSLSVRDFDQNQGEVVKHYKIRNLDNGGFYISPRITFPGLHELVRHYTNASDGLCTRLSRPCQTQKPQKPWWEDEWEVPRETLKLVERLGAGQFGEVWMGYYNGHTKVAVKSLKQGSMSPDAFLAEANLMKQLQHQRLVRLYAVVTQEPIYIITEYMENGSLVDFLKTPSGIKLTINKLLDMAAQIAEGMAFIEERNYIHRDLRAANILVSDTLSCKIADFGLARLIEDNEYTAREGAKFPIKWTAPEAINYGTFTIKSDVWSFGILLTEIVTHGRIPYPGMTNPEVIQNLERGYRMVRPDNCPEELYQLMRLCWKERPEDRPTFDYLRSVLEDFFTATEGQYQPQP
The target is the same in assay [9]. To be noted: at 1 µM.
Assay [10] addresses Leukocyte tyrosine kinase receptor (Homo sapiens) (UniProt P29376). To be noted: at 0.1 µM.
Assay [11] shares this target. Particulars: at 1 µM.
The target of assay [12] is Tyrosine-protein kinase Lyn (Homo sapiens) (UniProt P07948). Particulars: at 0.1 µM.
Tyrosine-protein kinase Lyn (Homo sapiens), sequence (P07948 2-512 limits assumed): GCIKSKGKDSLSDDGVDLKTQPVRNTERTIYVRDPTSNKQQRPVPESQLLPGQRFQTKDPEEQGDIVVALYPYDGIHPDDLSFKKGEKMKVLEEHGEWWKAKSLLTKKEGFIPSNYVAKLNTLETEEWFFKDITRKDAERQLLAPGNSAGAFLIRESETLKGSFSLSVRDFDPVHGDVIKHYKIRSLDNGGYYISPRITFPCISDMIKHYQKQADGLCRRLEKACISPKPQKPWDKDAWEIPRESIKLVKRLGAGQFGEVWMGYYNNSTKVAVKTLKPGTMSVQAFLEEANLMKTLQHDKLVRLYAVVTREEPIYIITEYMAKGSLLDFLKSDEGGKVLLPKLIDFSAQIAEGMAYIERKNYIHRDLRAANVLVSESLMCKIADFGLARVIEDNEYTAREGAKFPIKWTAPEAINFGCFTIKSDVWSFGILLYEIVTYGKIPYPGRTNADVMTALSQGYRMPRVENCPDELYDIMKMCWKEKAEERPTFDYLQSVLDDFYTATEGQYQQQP
For assay [13] the target is unchanged. To be noted: at 1 µM.
Assay [14] has the same target. To be noted: at 0.1 µM. This is another data set of the same source.
Assay [15] shares this target. To be noted: at 1 µM. This is another data set of the same source.
For assay [16], the target named is T1, Tyrosine-protein kinase Mer (Homo sapiens) (UniProt Q12866).
T1 sequence (whole entry): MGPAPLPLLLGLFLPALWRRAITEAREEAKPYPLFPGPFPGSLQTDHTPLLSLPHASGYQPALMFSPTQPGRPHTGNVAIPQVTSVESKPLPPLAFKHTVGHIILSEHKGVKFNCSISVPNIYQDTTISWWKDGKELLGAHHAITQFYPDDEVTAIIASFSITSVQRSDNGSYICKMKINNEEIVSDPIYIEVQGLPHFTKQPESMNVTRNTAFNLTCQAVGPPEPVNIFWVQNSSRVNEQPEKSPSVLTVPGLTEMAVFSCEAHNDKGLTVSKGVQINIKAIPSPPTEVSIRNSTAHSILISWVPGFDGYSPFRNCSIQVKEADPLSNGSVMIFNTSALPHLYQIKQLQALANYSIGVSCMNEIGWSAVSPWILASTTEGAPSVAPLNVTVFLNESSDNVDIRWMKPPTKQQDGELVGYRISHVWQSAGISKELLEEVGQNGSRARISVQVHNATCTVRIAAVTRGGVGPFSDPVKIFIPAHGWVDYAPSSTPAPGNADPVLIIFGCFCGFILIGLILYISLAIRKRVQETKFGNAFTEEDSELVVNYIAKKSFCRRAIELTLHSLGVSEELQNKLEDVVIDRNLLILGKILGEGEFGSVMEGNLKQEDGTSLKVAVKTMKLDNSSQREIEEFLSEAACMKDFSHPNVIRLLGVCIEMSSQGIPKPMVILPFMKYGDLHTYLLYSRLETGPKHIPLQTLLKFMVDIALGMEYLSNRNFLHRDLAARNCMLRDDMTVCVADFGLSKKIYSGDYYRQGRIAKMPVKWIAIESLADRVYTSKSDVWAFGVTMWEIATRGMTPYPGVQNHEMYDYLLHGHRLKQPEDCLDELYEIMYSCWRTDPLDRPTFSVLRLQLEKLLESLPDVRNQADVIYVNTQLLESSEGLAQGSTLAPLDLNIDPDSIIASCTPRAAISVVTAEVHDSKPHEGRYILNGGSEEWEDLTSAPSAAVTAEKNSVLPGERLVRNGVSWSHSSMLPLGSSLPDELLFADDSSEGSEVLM
Particulars: at 0.1 µM.

The target in assay [17] is T1, Tyrosine-protein kinase Mer (Homo sapiens). Particulars: at 1 µM.
The target in assay [18] is Hepatocyte growth factor receptor (Homo sapiens) (UniProt P08581). Particulars: at 0.1 µM.
Hepatocyte growth factor receptor (Homo sapiens), sequence (P08581 whole entry): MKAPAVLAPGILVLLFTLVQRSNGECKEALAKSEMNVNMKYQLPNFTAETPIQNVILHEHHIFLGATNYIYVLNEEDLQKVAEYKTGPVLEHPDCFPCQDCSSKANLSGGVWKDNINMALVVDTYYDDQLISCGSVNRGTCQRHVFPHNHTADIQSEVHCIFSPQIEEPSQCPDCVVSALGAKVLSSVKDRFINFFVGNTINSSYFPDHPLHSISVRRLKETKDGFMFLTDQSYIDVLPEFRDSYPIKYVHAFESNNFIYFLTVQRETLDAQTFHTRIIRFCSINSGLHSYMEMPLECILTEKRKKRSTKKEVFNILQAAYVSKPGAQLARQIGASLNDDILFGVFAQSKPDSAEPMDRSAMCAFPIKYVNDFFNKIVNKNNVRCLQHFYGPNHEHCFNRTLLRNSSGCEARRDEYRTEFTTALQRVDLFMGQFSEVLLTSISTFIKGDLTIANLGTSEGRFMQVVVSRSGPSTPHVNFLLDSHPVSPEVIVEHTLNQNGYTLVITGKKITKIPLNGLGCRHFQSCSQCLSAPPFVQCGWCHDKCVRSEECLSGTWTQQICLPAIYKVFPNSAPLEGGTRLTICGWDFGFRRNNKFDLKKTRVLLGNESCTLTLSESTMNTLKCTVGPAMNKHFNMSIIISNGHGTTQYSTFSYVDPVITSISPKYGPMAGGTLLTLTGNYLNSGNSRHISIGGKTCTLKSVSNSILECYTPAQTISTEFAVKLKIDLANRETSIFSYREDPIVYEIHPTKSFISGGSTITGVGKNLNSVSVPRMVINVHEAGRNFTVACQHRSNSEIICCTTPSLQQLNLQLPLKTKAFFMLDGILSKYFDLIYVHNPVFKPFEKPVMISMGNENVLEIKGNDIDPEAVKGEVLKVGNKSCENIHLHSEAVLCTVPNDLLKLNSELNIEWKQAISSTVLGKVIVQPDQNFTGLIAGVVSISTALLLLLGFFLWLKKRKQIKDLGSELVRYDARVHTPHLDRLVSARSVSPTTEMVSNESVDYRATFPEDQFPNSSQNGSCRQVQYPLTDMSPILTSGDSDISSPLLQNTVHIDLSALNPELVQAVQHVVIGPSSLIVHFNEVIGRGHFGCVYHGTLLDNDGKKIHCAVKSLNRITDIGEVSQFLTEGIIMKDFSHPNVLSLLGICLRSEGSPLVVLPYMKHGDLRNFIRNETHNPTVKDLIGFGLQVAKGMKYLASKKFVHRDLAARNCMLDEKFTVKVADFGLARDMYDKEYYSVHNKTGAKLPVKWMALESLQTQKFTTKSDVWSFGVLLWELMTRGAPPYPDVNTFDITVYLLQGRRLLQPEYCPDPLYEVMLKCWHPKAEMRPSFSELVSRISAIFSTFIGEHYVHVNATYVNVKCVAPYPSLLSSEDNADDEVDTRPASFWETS
The target is the same in assay [19]. Particulars: at 1 µM.
Assay [20] has as its target T2, Muscle, skeletal receptor tyrosine-protein kinase (Homo sapiens) (UniProt O15146).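 Further: values are mean inhibition of MuSK from the GSK PKIS kinase screening panel.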
T2 sequence (whole entry): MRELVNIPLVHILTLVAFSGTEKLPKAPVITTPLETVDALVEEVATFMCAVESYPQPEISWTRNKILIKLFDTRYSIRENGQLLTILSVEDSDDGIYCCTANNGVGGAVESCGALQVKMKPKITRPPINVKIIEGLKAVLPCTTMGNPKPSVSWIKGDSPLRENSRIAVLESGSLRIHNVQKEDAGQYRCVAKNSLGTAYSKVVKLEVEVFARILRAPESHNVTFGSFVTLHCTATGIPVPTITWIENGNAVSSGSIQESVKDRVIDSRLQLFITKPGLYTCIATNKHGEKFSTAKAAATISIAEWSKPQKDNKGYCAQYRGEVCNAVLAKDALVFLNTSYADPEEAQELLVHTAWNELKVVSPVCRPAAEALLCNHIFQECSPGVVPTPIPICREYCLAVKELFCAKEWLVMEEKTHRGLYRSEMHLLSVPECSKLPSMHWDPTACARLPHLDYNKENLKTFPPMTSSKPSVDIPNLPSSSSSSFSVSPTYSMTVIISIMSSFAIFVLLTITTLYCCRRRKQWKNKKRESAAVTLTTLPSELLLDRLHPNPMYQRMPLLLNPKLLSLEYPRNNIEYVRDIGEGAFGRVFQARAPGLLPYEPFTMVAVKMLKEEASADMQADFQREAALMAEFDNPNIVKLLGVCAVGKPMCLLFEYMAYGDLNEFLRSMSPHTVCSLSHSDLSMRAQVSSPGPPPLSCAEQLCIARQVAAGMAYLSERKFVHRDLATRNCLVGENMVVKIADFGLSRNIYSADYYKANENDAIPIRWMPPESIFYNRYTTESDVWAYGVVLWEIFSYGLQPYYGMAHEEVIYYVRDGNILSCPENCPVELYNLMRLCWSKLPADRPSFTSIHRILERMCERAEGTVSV
To be noted: at 0.1 µM.

As a reminder, the inhibition is the drop in the measured response relative to a control, in per cent.

Mast/stem cell growth factor receptor Kit (Homo sapiens), sequence (P10721 whole entry): as the sequence (P10721 whole entry T670I) above, with I670T counted along it
Leukocyte tyrosine kinase receptor (Homo sapiens), sequence (P29376 whole entry): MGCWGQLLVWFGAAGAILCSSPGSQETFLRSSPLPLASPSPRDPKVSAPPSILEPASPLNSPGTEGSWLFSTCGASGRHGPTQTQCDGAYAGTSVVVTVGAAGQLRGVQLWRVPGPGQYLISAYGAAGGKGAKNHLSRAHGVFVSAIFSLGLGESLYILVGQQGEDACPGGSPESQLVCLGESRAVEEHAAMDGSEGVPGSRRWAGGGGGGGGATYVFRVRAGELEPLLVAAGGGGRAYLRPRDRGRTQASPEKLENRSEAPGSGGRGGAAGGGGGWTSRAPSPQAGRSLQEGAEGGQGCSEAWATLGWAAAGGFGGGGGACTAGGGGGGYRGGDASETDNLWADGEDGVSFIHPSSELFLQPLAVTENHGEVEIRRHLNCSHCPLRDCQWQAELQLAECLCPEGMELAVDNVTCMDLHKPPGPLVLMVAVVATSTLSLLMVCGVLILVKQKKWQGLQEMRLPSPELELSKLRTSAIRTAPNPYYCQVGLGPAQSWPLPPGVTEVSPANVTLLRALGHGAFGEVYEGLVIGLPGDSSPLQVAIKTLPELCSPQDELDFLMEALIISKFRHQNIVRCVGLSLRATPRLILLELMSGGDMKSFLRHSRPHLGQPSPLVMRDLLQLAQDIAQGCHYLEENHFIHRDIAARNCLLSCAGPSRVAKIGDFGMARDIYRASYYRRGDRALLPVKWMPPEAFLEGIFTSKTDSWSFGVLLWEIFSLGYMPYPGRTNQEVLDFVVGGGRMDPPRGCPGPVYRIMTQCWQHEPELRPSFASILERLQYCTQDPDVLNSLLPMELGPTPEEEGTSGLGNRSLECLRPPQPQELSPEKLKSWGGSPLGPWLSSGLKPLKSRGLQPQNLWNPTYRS
Mast/stem cell growth factor receptor Kit (Homo sapiens), P10721 [D816V], sequence (P10721 whole entry D816V): as the sequence (P10721 whole entry T670I) above, with I670T, D816V counted along it

As to `O=C(Nc1n[nH]c2nc(-c3ccco3)ccc12)C1CC1`, the inhibition in assay [1] was 1.57%; in assay [2], -0.41%; in assay [3], 0.03%; in assay [4] it was 1.03%; in [5] it was 2.02%; in [6], 3.13%. Moreover, the inhibition was determined as 6.74% in [7]; 1.24% in [8]; 3.59% in assay [9]; 1.06% in [10]; 1.2% in assay [11]; 2.83% in assay [12]. Further, the inhibition amounted to 4.01% in assay [13]; 1.47% in assay [14]; 3.2% in assay [15]; 2.01% in assay [16]; 1.71% in [17]; 4.66% in [18]. The values for the inhibition in [19] and in [20] were 5.26% and 5.75%, respectively.
Take `NC(=O)Cc1ccccc1Oc1nccc(-c2c(-c3ccc(F)cc3)ncn2C2CCNCC2)n1`: the inhibition in assay [1] is 0.35%; in assay [2], 0.95%; in assay [3], -1.59%; in assay [4], -0.35%; in assay [5], -1.27%; in assay [6] it was 0.54%. Also, the inhibition was -3.43% in assay [7]; 1.45% in assay [8]; 1.06% in assay [9]; 3.35% in assay [10]; 2.41% in assay [11]; 2.61% in [12]. Moreover, the inhibition was determined as 3.78% in assay [13]; 1.91% in [14]; 1.88% in [15]; 0.54% in assay [16]; 3.34% in assay [17]; 2.67% in assay [18]. For the same molecule, the inhibition in assay [19] came to 3.24%; in assay [20] it was 2.87%.
As to `COc1cccc(/C=N/Nc2ncnc3c2cnn3-c2cccc(OC)c2)c1`, the inhibition in [1] is 6.76%; in assay [2], 2.28%; in assay [3], 4.96%; in [4], 1.91%; in assay [5] it was 4.1%; in assay [6] it was 3.55%. The inhibition in [7] was determined as 0.61%; in [8], 2.18%; in assay [9] it was 8.97%; in assay [10] it was 5%; in [11], 4.06%; in assay [12], 5.08%. Moreover, the inhibition in assay [13] is 15.3%; in assay [14], 3.29%; in assay [15], 10.9%; in assay [16], 1.87%; in assay [17] it was 2.85%; in assay [18], 4.9%. Moreover, the inhibition in assay [19] was 9.96%; in assay [20], 1.34%.
Turning to `COc1ccc2ncn(-c3cc(O[C@H](C)c4ccccc4Cl)c(C(N)=O)s3)c2c1`, the inhibition in assay [1] was 23.1%; in [2] it was 2.74%; in assay [3], 7.75%; in assay [4] it was 2.4%; in assay [5] it was 7.3%; in assay [6] it was -1.68%. Moreover, the inhibition in assay [7] is 0.26%; in assay [8] it was -2.03%; in assay [9], -1.76%; in assay [10], 2.73%; in [11], 2.89%; in assay [12], 3.82%. Further, the inhibition in assay [13] is 5.65%; in assay [14] it was 2.15%; in [15], 2.91%; in assay [16], 2.41%; in assay [17], 4.42%; in assay [18], 4.37%. Further, the values for the inhibition in assay [19] and in [20] were 4.23% and 2.62%, respectively.
In the case of `Cc1ccc(C(=O)NC(C)C)cc1-c1ccc(C(=O)NCC2CC2)cc1`, the inhibition was -4.83% in [1]; 14.1% in assay [2]; -0.69% in assay [3]; -3.01% in [4]; -1.47% in assay [5]; 1.17% in assay [6]. Also, the inhibition in [7] is 1.03%; in [8], -1.32%; in assay [9], 0.84%; in assay [10], -1.19%; in assay [11], -1.83%; in [12] it was -2.52%. In addition, the inhibition in [13] was -1.28%; in assay [14], -1.84%; in [15] it was -0.78%; in assay [16] it was -1.23%; in [17], -0.29%; in assay [18], -2.98%. Further, the inhibition in assay [19] was -5.28%; in assay [20], -2.44%.
